FLuc modulator = qHTS profiling assay for firefly luciferase inhibitor/activator using purifed enzyme and Km concentrations of substrates (counterscreen for miR-21 project). Luciferin 4-monooxygenase (Photinus pyralis), P08659. hit rate 6.9% among 360,000. Potency, µM (doses to about 57.5 µM), for the others: at the highest dose activity change, negative = inhibition, hits mostly inhibitors. purified FLuc, Km substrates, luminescence inhibition. AID 588342, 2011;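 further: plate controls were vehicle for no effect and reference inhibitor for full effect; nearly all actives have a fitted effect of over 55% in size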
Target sequence (P08659 whole entry, looked up): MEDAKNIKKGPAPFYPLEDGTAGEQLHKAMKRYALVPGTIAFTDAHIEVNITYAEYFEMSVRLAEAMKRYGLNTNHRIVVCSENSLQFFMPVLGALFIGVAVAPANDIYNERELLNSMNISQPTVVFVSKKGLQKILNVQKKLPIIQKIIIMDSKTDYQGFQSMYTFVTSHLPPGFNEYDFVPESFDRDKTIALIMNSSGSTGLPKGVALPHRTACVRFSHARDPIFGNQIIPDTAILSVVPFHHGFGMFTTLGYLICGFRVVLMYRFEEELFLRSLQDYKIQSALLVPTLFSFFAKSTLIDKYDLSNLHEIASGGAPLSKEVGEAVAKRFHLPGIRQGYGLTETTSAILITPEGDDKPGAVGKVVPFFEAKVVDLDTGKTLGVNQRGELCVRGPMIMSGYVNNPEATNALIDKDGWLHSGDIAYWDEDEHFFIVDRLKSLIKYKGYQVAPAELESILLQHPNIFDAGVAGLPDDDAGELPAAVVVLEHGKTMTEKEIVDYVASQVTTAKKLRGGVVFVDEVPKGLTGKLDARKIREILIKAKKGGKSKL
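Purified P. pyralis luciferase, 10 nM final, with Km-level 10 uM D-luciferin and 10 uM ATP in 50 mM Tris acetate pH 7.5, 10 mM Mg acetate, 0.01% Tween-20, 0.05% BSA; 6-point qHTS titration about 60 µM downward; luminescence read.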
SMN2 splice enh = qHTS Assay for Enhancers of SMN2 Splice Variant Expression | HEK293 SMN2-luciferase splicing reporter, luminescence, 30-36 h | Potency, µM (titrated, usually from 46.1 µM), for inactives: top-dose activity change, positive = activation, most hits filed as activators | hit rate 2.8% among 210,000 | AID 1458, 2008; further: % of control where 0% means no effect; nearly all actives have a fitted effect of over 55% in size
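qHTS luciferase splicing reporter: luminescence rises when SMN2 exon 7 is included in transfected HEK293 cells. Compound exposure lasted 30-36 h at 37C, with 4.5 mM final sodium butyrate as control, followed by a ONE-Glo read.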
Rab9 prom act = qHTS Assay for Rab9 Promoter Activators. Huh7 Rab9 promoter-luciferase reporter, luminescence, 24 h. Potency, µM (highest dose often 9.22 µM), for the others: top-dose activation, negative = inhibition, most hits filed as activators. hit rate 2.8% among 320,000. AID 485297, 2010; further: % of control where 0% means no effect; nearly all actives have a fitted effect of over 60% in size
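Huh7 cells stably carrying a Rab9 promoter-luciferase reporter, 1500 cells per well in OP-MEM I with 10% FBS, treated with compound 24 hours at 37C. Luciferase activity read by luminescence after 10 minutes with Amplite reagent.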
KinaseGlo FLuc = Counterscreen for Luciferase (Kinase-Glo TM) Inhibition; Kinase-Glo luciferase, ATP luminescence, 8 min; Potency, µM (highest dose often 38.3 µM), inactives show at the top dose activity change, negative = inhibition, usual class: inhibitors; hit rate 0.28% among 200,000; AID 1379, 2008; further: on the % scale 0 is the no-effect control and ±100 the full control effect; nearly all actives have a fitted effect of over 60% in size
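Light output from Kinase-Glo luciferase with luciferin and 10 uM ATP in 50 mM imidazole pH 7.2, KCl, MgCl2, Tween 20, BSA; compound pin-delivered, 8-min ambient incubation, then luminescence read.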
ELG1 genotox = qHTS screen for small molecules that induce genotoxicity in human embryonic kidney (HEK293T) cells expressing luciferase-tagged ELG1 | hit rate 1.3% among 330,000 | HEK293T ELG1-luciferase reporter, luminescence, 16 h | Potency, µM (doses to about 46 µM), without a hit: at the top dose activity change, positive = activation, most hits filed as activators; further: % of control where 0% means no effect; nearly all actives have a fitted effect of over 60% in size
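HEK293T cells expressing luciferase-tagged ELG1 were treated with compound or DMSO for 16 hr at 37°C. Luciferase activity was then read after 30 min with ONE-Glo at room temperature; rising signal flags genetic stress.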
NPC1 promoter act = qHTS Assay for NPC1 Promoter Activators; Huh7 NPC1 promoter luciferase reporter, 24 h; Potency, µM (doses to about 9.22 µM), for the others: top-dose activation, most hits filed as activators; hit rate 2.4% among 320,000; further: % of control where 0% means no effect; nearly all actives have a fitted effect of over 60% in size
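Stable NPC1-promoter luciferase Huh7 line; cpd (DMSO) 24 h, 37 °C, 5% CO2; Amplite luciferase reagent 10 min RT; luminescence readout. qHTS format.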
Numbers without * were called inactive; ? = inconclusive; / = not tested or not shown; [ ] = dose if it differs, or a comment. Sampled rows, rich in hits. Any-hit rate of the full collection: about 7.5%. The call rests on the fitted dose curve; in most records, active means well fitted curve in the direction sought with a large enough effect; inconclusive means small, poorly fitted or top-dose-only effect, or another doubt; inactive means no such curve, though single readings can be large; an effect the other way counts as inactive or inconclusive. Potency means the concentration at half of the fitted maximal effect.

SMILES | FLuc modulator | SMN2 splice enh | Rab9 prom act | KinaseGlo FLuc | ELG1 genotox | NPC1 promoter act
O=C(OCC(=O)N1CCN(C(=O)c2ccco2)CC1)c1cc(-c2ccco2)nc2ccccc12 | 15µM* | -7% | -10% | -3% | -2% | -5%
Cc1ccc(NC(=S)NNC(=O)c2cccc([N+](=O)[O-])c2)cc1Cl | 19µM* | / | -2% | / | -6% | 1%
Cc1nc2ccc(NC(=O)c3ccc(Cl)nc3)cc2s1 | ? | / | 21% | / | 1% | 14%
C=CCOc1cccc(C(=O)/C=C2/C(=O)Nc3ccccc32)c1 | 7.6µM* | / | -4% | / | 18% | -6%
Cc1ccc(N2C(=O)c3n[nH]c(C)c3C2c2ccco2)cc1 (centres undefined) | 8.5µM* | ? | 23% | 1% | ? | ?
O=C(Nc1cccc(Br)c1)Nc1nc2c(s1)CCCCCC2 | 11µM* | / | / | / | / | /
CN(C(=O)c1ccc(NC(=O)Cc2cccc(NC(=O)C3CCCN(C(=O)C4CCCC4)C3)c2)cc1)C1CCCC1 (centres undefined) | -11% | / | 4% | / | -2% | 0%
O=S(=O)(Nc1ccc2c(c1)OCO2)c1ccccc1 | 4% | -7% | 1% | -3% | 3% | -2%
Cc1sc(NC(=O)c2cccs2)c(C(N)=O)c1C | 11µM* | 10µM* | ? | -13% | ? | 18%
CCn1c(=O)c2c(n3c(=S)[nH]nc13)-c1ccccc1CC21CCCCC1 | 15µM* | -18% | 2% | 2% | 5% | -5%
COc1ccccc1OC(=O)c1ccc(S(=O)(=O)N(C)C)cc1 | -19% | 3% | -2% | -4% | -4% | -1%
O=C(CSc1nnc(-c2ccc(O)cc2)o1)N1CCOCC1 | ? | 5% | ? | -2% | 9% | 23%
Cc1ccnc(NC(=O)c2ccc3c(c2)S(=O)(=O)c2ccccc2C3=O)c1 | 15µM* | / | 24% | / | 7% | ?
COc1ccc(NC(=O)C2CCN(c3nc4ccccc4[nH]3)CC2)cc1OC | -2% | / | / | / | / | /
NC(=O)C1CCN(C(=O)c2cc(-c3ccc(Cl)cc3)nc3ccccc23)CC1 | / | / | / | / | -6% | /
CCCN1CCCc2cc(CN(CCCN3CCOCC3)C(=O)Nc3ccc(Cl)c(Cl)c3)ccc21 | -2% | / | / | / | / | /
CCCC(=O)Nc1ccc2oc(-c3ccc(OC)c(Br)c3)nc2c1 | ? | 15% | 6.3µM* | 0% | ? | ?
CCOc1ccc(/C=C/C(=O)Oc2ccc(OC)cc2)cc1 | ? | / | 2% | / | 3% | -1%
O=C(Nc1ccn(Cc2ccccc2F)n1)c1ccc(COc2ccccc2Cl)cc1 | -3% | -84% | -15% | -6% | -9% | -2%
COc1cccc(C(=O)/C=C/Nc2cccc(O)c2)c1 | 0.21µM* | -6% | ? | ? | 2.3µM* | ?
COc1cc(C)ccc1OCCCOc1c(Cl)cccc1Cl | -14% | -27% | -1% | -1% | 1% | -1%
O=C1c2cccc3c(O)ccc(c23)C(=O)N1c1ccc(Cl)cc1 | 17µM* | / | 0.79µM* | / | 6% | 3.5µM*
O=C(CSc1ncccc1C(=O)O)c1cccc(C(F)(F)F)c1 | 24µM* | ? | ? | 4% | ? | 19%
COc1cc2ccccc2cc1C(=O)NNC(=O)c1ccccc1O | ? | / | 7% | / | 16% | 2%
O=C(Nc1ccc2c(c1)OCO2)N1CCN(Cc2ccco2)CC1 | 0.95µM* | / | 0.79µM* | / | ? | ?
SMILES | FLuc modulator | SMN2 splice enh | Rab9 prom act | KinaseGlo FLuc | ELG1 genotox | NPC1 promoter act
CC(=O)Nc1ccc(S(=O)(=O)NC(C)C(=O)NCC(c2ccco2)N2CCCCC2)cc1 (centres undefined) | 6% | / | -4% | / | 2% | 0%
O=C(NC1CCCC1)c1cc(-c2ccccc2Cl)on1 | 5.4µM* | / | 2.5µM* | / | ? | 1.6µM*
c1ccc(-n2nnc3ccccc32)cc1 | -20% | / | -1% | / | 1% | 7%
C=CCOc1ccc(C(=O)c2ccccc2)c(OCC(=O)NC2(C#N)CCCC2)c1 | -1% | / | -3% | / | -7% | -2%
CCOc1ccc(-c2nc(CCl)cs2)cc1OC | 17µM* | -10% | 8% | 0% | ? | 10%
COC(=O)c1sc(NC(=S)NNC(=O)c2c(Br)c(C)nn2C)c(C(=O)OC)c1C | ? | / | 11% | / | -10% | -6%
COc1cccc(CNC(=O)CSc2nc(=O)[nH]c3c2CCC3)c1 | 5% | / | / | / | / | /
Cc1ccc(-c2nc3cc(N)ccc3o2)cc1Br | 1.9µM* | / | 1.8µM* | / | 2.9µM* | 1.3µM*
Cn1cccc1C(=O)C(=O)Nc1ccccc1 | 5.4µM* | 13µM* | 0.63µM* | 13µM* | ? | 0.56µM*
COc1ccccc1C(=O)Nc1nc(N)n(-c2ccccc2)n1 | 12µM* | -10% | 16% | -3% | 2% | 2%
Cc1cccc(NC(=O)Nc2ccc(C)cc2Br)c1 | ? | 13µM* | ? | -2% | ? | ?
Cc1ccccc1OCC(=O)N/N=C/c1sc(=O)n(Cc2cccc(C(=O)O)c2)c1Cl | -10% | / | 0% | / | -1% | -3%
c1ccc(Cn2c(-c3cccs3)nc3nc4ccccc4nc32)cc1 | 15µM* | -5% | 4% | -1% | 4% | 16%
Cc1c(C(=O)NCc2ccc(Cl)cc2)sc2nc3n(c(=O)c12)CCC3 | -11% | / | / | / | / | /
C/C(=N/OCO/N=C(\C)c1ccccc1)c1ccccc1 | 13% | 253% | -4% | 2% | 2% | 0%
CCC(=O)Nc1nc(-c2ccccc2)ns1 | 15µM* | 11µM* | 2µM* | 3% | 14% | 4µM*
O=C(N/N=C/c1ccncc1)c1nc2ccccc2c(=O)[nH]1 | -9% | / | 3% | / | ? | -5%
Cc1cc(=O)[nH]c2c(C)cc(S(=O)(=O)NCc3ccccc3)cc12 | 2% | / | 2% | / | -1% | 3%
Cc1ccc(N=Cc2sc(O)c3ccccc23)cc1 | 1.1µM* | 4.5µM* | 1.3µM* | -2% | ? | 2µM*
CN(CCCN1CCOCC1)C(=O)c1cc(COc2ccc(F)cc2F)on1 | 0% | / | -8% | / | 2% | -1%
Cn1c(C2CCCCC2)nc2cc(N)ccc21 | -20% | / | -1% | / | 2% | 0%
CCC1CCc2sc(C(=O)NCC(c3ccc(OC)cc3)N3CCCC3)cc2C1 (centres undefined) | -12% | / | -9% | / | -3% | -2%
CCNc1ncc2nc(-c3ccc(OC)cc3)c(=O)n(Cc3cccc(OC)c3)c2n1 | / | -3% | / | -1% | / | /

Screens (PubChem BioAssay)
